Compounds with a hit are over-represented: about 3.6% of the library has one in this group of screens.
Abeta yeast res: compounds reversing amyloid beta toxicity in yeast; Potency, µM (titrated, usually from 46.1 µM), hits mostly activators; yeast expressing A-beta42, growth rescue, OD600, 48 h; response scale: 0% DMSO, 100% iron-clioquinol control; 410,000 compounds, 0.063% hits; AID 1347071; also: nearly all actives have a fitted effect of over 55% in size
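Growth rescue measured by 600 nm absorbance after 48 h yeast culture at 30 C with compound. Values normalized between DMSO and an equimolar ferric chloride plus clioquinol control.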
TDP43 rescue: TDP-43 toxicity inhibition in yeast | Potency, µM (doses to about 46.1 µM), for inactives: at the highest dose growth rescue (activation), most hits filed as activators | TDP-43 expressing yeast growth rescue, BacTiter-Glo, 24 h | 410,000 compounds, 1.8% hits | AID 652104; also: % of control where 0% means no effect; nearly all actives have a fitted effect of over 50% in size
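Galactose-induced TDP-43 yeast, OD600=0.02, compound pinned; 24 hr, 30 deg C; BacTiter-Glo luminescence for growth. Inhibitors of TDP-43 toxicity read as activators.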
ClpP mod: qHTS Assay for Activators of ClpP; 340,000 compounds, 1.9% hits; AID 651965, 2013; Potency, µM (doses to about 57.5 µM), without a hit: at the highest dose activity change, negative = active; purified B. subtilis ClpP, FRET peptide cleavage, 20 min; active = well fitted falling curve with a large enough effect; inconclusive = small, poorly fitted or top-dose-only effect; inactive = no such curve, though single readings can be large or run the other way; also: the source files actives as falling curves though it sought activators and does not explain the sign; nearly all actives have a fitted effect of over 65% in size
Target sequence (P80244 whole entry, looked up): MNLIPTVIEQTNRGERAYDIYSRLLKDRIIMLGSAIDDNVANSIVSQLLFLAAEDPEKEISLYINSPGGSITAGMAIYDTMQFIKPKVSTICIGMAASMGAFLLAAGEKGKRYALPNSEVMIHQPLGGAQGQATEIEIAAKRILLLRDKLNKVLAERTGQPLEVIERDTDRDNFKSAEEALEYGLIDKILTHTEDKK
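Buffer: 100 mM Tris/HCl pH8, 100 mM KCl, 0.05% low protease BSA, 2.5% glycerol, 0.01% Tween-20. ClpP 10 microg/mL final; 20 min RT; delta FRET normalized to ADEP and DMSO controls.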
FUS suppressor: suppressors of FUS proteinopathy in yeast; S. cerevisiae FUS-expressing, growth rescue, OD600, 24 h; Potency, µM (titrated, usually from 76.6 µM), hits mostly activators; 390,000 compounds, 0.24% hits;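 also: plate controls were DMSO vehicle for no effect and reference control for full effect; nearly all actives have a fitted effect of over 55% in size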
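Absorbance at 600 nm, taken 24hr after compound addition, measured rescue of FUS-yeast growth at 30C. Induction used 2% galactose with seeding at OD 0.005. Controls: CP55940 from 92uM final, DMSO only.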
aSyn rescue: alpha-synuclein toxicity inhibition in yeast; Yeast expressing alpha-synuclein, growth rescue, BacTiter-Glo, 24 h; Potency, µM (doses to about 46.1 µM), inactives show at the highest dose growth rescue (activation), hits mostly activators; 370,000 compounds, 0.14% hits; AID 652106; also: % of control where 0% means no effect; nearly all actives have a fitted effect of over 65% in size
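Readout is rescue of growth in alpha-synuclein-expressing yeast, so inhibitors of toxicity appear as activators. Growth after 24 hr at 30 deg C in galactose medium is quantified by luminescence.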
MmCpn inh: M. maripaludis TRiC chaperonin inhibition; purified Mm-Cpn ATPase, ADP Transcreener TR-FRET; Potency, µM (top dose mostly 76.9 µM), for the others: top-dose activity, negative = inhibition, actives largely listed as inhibitors; 330,000 compounds, 0.031% hits; AID 504842; also: % is scaled to controls: 0 for no effect and ±100 for the full control effect; nearly all actives have a fitted effect of over 80% in size
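ATPase turnover read by TR-FRET ADP competition (Eu cryptate antibody/ADP-d2, 665/590 nm): 10uM ATP final, 25nM Mm-CPN final, 30 min 37degC after 10-min compound preincubation, pH 7.4 Tris/KCl/MgCl2/DTT buffer.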
* marks the source's active call; other numbers are inactive results; i = inactive; ? = inconclusive; . = no result given; ! = a repeat was not active. Unless noted, calls follow the shape of the dose curve; as a rule, active = well fitted curve in the direction sought with a large enough effect; inconclusive = small, poorly fitted or top-dose-only effect, or another doubt; inactive = no such curve, though single readings can be large; an effect the other way counts as inactive or inconclusive. Potency is read from the fitted curve at half-maximal effect.

SMILES	Abeta yeast res	TDP43 rescue	ClpP mod	FUS suppressor	aSyn rescue	MmCpn inh
COc1nc(-c2ccccc2)c2cc(C)ccc2n1	i	13µM*	0%	i	5%	-7%
O=C(Cn1c(=O)c2cccn2c2ccc(F)cc21)N1CCN(c2ccccc2)CC1	i	-9%	-10%	i	.	.
COc1cc(OC)c(C(=O)/C=C/c2ccccc2)c(O)c1O	i	13µM*	2%	i	7%	1%
S=C(NCc1ccc(Cl)cc1)Nc1ccccc1Cl	i	?	0%	i	-2%	-1%
CCCCc1ccc(/C=C(\C#N)C(N)=S)s1	?	20µM*	.	i	24%	1%
O=S(=O)(CC1NCc2ccccc21)NC1CCCC1 (stereo not given)	.	.	.	i	.	.
Cc1c(C)c2ccc(OCC(=O)N(C)C)c(C)c2oc1=O	i	11%	-1%	i	-4%	2%
CCC(NC(=O)Nc1cc(Cl)ccc1OC)c1c(-n2cccc2)sc2c1CCN(C)C2 (stereo not given)	i	6%	-5%	?	.	.
COc1ccc(NC(=O)CSc2nc(-c3ccc(OC)cc3)[nH]c2-c2ccc(OC)cc2)cc1	i	11%	-13%	i	.	.
CCOc1ccc(/C=C/C(=O)Nc2ccc(OC)cc2[N+](=O)[O-])cc1	i	13%	10µM*	i	-1%	-16%
COc1cccc(N(CC(=O)NCCN2CCOCC2)S(=O)(=O)c2ccccc2)c1	i	-11%	18µM*	i	-10%	-5%
Cc1ccc2c(=O)cc(CSc3ncn[nH]3)[nH]c2c1C	i	14%	1%	i	.	.
CC(=O)Nc1ccc2c(c1)[nH]c(=O)c1ccccc12	i	21%	32µM*	.	8%	.
O=C(COc1ccccc1Cl)Nc1cccc(S(=O)(=O)N2CCCC2)c1	i	18µM*	-3%	i	13%	0%
COc1cccc(-c2sc3ccc(OC)cc3c2C#CC(C)(C)O)c1	i	18µM*	4%	?	-21%	?
CCN(CC)c1nc2cc(OC)ccc2cc1C#N	i	-27%	5%	i	?	-10%
COc1ccccc1N1CCN(C(=O)c2cc3c(s2)-c2ccccc2OC3)CC1	i	11µM*!	14µM*	?	3%	-4%
COc1cccc([C@@H]2CC=C(C(=O)O)[C@H](c3ccc(Br)cc3)N2S(=O)(=O)c2ccc(C)cc2)c1	i	35µM*	2%	i	-1%	-9%
Cc1ccc(Cl)cc1N1CCN(c2ncnc3c2nc2n3CCCCC2)CC1	i	25µM*	-1%	i	.	.
Cc1ccccc1NC(=O)CSc1cn(CC(=O)N(C(C)C)C(C)C)c2ccccc12	i	20%	2%	i	.	.
O=C(NCCO)c1cc2c([nH]c3ccccc32)c(-c2ccccc2)n1	i	-15%	1%	i	5%	1%
CC(=O)Nc1ncc2c(n1)CC(c1ccco1)CC2=O (stereo not given)	i	-1%	5%	i	-4%	2%
S=C(Nc1cccc(Br)c1)c1ccccc1	?	13µM*	0%	i	-11%	1%
CCOc1ccc(CCNC(=O)CCc2nc(-c3ccc(OC)cc3)no2)cc1OCC	i	0%	25µM*	?	1%	-9%
Cc1ccc(C(=O)NCC(=O)OCC(=O)NC(C)C2CC3CCC2C3)cc1 (stereo not given)	i	-20%	32µM*	i	-4%	-3%

Screening results: PubChem, National Center for Advancing Translational Sciences (NCATS)
